D2 PAM-1: potentiates the human D2 dopamine receptor allosterically | DiscoveRx D2 beta-arrestin cells, luminescence, 90 min; 100% = 57 uM dopamine signal | potentiation, % (concentration not given with the values) | hit rate 0.23% among 360,000 | AID 624464 | P14416; in the data active means potentiation above about 50%
Target sequence (P14416 whole entry, looked up): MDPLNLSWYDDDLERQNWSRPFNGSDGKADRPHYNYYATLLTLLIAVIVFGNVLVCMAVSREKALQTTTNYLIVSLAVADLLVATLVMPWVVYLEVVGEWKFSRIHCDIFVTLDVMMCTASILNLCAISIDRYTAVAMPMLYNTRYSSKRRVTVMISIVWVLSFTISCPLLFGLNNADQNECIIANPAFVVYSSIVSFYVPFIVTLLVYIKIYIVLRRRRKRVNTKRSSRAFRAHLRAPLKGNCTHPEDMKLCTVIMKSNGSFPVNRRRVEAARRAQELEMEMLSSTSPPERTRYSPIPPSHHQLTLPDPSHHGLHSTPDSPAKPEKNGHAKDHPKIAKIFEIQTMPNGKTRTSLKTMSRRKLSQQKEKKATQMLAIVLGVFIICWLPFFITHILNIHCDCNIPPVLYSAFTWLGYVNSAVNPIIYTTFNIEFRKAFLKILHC
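PathHunter beta-arrestin assay in DiscoveRx D2 cells. Compounds were added with an EC20 of dopamine (50 nM final) for 90 min at 37 deg C. Luminescence was read 1 h after detection reagent, with 57 uM dopamine as the EC100 control.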
D2 ag-1: activates the human D2 dopamine receptor; hit rate 0.53% among 340,000; HEK293 T-REx D2 cells, calcium flux agonist mode; P14416; activation, % at 2 µM;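 active means activation over 3 SD above normal in the single-dose calcium agonist read, cut at about 30% in these data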; further: 0% is about no effect
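Calcium-flux readout, 1 cycle/sec over 180 s following compound pin transfer, in inducible HEK293 Trex D2 cells (force-coupled); dopamine controls included. Positive calcium responses during this window marked compounds as potential agonists.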
D2 antagonist: antagonists of human D2 dopamine receptor; HEK293 TREx D2 cells, calcium flux, dopamine EC80; inhibition, % at 10 µM; hit rate 2% among 340,000; in the data active means inhibition above about 30%; inactive means below that, where a call was filed; further: 0% is about no effect
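Read-out: kinetic calcium fluorescence (1 cycle/s) in inducible HEK293 T-REx D2 cells after an EC80 dopamine addition that followed 180 s compound preincubation. Loss of the dopamine response indicates antagonism.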
D2 PAM-2: positive allosteric modulators of human D2 dopamine receptor; P14416; AID 485347; hit rate 0.34% among 340,000; HEK293 T-REx D2, calcium flux, EC20 dopamine potentiation; potentiation, % at 10 µM;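 active means potentiation over 3 SD above the plate norm, cut at about 30% in these data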; further: 0% is about no effect
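Potentiation of an EC20 dopamine calcium response measured kinetically over 180 s, after a preceding 180 s compound-only read flagging agonists. Cells: inducible Hek293 Trex D2 line, 4000/well, cultured overnight at 30 C before dye loading.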
D2 ag-2: human D2 receptor agonism in beta-arrestin assay; P14416; DiscoveRx PathHunter D2 beta-arrestin, luminescence, 90 min; 100% = 57 uM dopamine signal; activation, % (no concentration beside the values); hit rate 0.084% among 360,000; in the data active means activation above about 40%
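DiscoveRx PathHunter D2 beta-arrestin cells (2,100/well) attached overnight, then compound-stimulated 90 min at 37 C in HBSS/10 mM HEPES/0.1% Tween-20 buffer; beta-galactosidase complementation read by luminescence after 1 h at ambient temperature. Dopamine 57 uM final (EC100) as control.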
Active calls of the source: *; ? = inconclusive; · = not tested or not shown. A selection: hits, their analogues and other compounds. The true share with any hit is near 2.4%.

SMILES	D2 PAM-1	D2 ag-1	D2 antagonist	D2 PAM-2	D2 ag-2
O=C(Nc1cccc(C(F)(F)F)c1)C1CC(=O)N(CCc2ccccc2)C1 (stereo unspecified)	-33.3	0.3	62.5*	-21.5	0.8
CC(=O)Nc1ccc(S(=O)(=O)N2CCCN(S(=O)(=O)c3ccc(C)cc3)CC2)cc1	-2.3	0.1	30.7*	-1.3	1.2
Cc1ccc(NC(=O)c2nnn(CC(=O)Nc3ccc(C)c(Cl)c3)c2N)c(C)c1	·	·	·	7.3	·
CCCCCCN1C=CC(=C/C=C(\C#N)C(=O)OCC)C=C1	-3.9	43.1*	7.9	2.7	6.9
Cc1ccc(SCC(=O)OCC(=O)NCc2cccs2)cc1C	-3.9	0.2	-3.2	6.6	-6.3
CCN1CCN(C(=O)c2oc(=O)c3ccccc3c2-c2ccc(C)cc2)CC1	-11.0	-0.7	59.2*	-24.1	-3.9
CCn1nnnc1-c1ccc(OC)c(S(=O)(=O)NCc2ccccc2)c1	4.1	0.2	33.1*	1.5	-2.8
Cc1ccc(NC(=O)CCn2c(=O)c3cccn3c3ccccc32)c(Cl)c1	·	1.1	·	11.5	·
Cc1nc(-c2ccccc2)sc1-c1n[nH]c(=S)n1C	-16.7	0.7	-5.5	40.5*	1.8
COc1ccc2ccccc2c1/C=N/NC(=O)c1nnn(-c2nonc2N)c1CN(C)C	-6.7	-0.8	-3.1	13.2	1.3
COc1ccc(-c2nc3n(c(=O)c2C#N)CCS3)cc1	1.6	·	·	·	2.7
COc1ccc(CNC(=O)c2ccc3c(c2)N(Cc2c(F)cccc2Cl)C(=O)CS3)cc1	·	1.7	·	-2.2	·
COc1ccccc1C(=O)NCCn1cc(SCC(=O)Nc2ccccc2F)c2ccccc21	·	0.4	·	-4.6	·
COc1cc(-c2noc(CCC(=O)Nc3cc(C)ccc3C)n2)cc(OC)c1OC	·	-1.1	·	-13.3	·
CCCN(C(=O)Cn1ncc2c1-c1ccccc1OC2)c1cccc(C)c1	·	-0.7	·	9.3	·
O=S(=O)(c1ccc(F)cc1)N1CCC(O)(c2ccc3c(c2)OCO3)CC1	-11.6	-1.0	1.3	5.5	0.3
CC(C)CCOP(=O)(c1ccc(N(C)C)cc1)C(O)c1ccccc1F (stereo unspecified)	-5.6	·	·	7.7	-1.8
Cc1ccc(OCc2ccoc2C(=O)O)cc1C	-5.1	-0.8	30.2*	-4.6	-0.7
CCOc1ccccc1-c1noc(CCCC(=O)Nc2cccc(C(F)(F)F)c2)n1	·	·	·	-16.9	·
Cc1ccc(C)c(S(=O)(=O)c2nnn3c2nc(Nc2ccc(F)c(Cl)c2)c2sccc23)c1	·	0.4	·	2.2	·
CCN1CCN(c2nc3ccccn3c(=O)c2/C=C(\C#N)S(=O)(=O)c2ccccc2)CC1	-21.3	-0.6	33.6*	-4.6	-8.4
CCOC(=O)c1cc2sccc2n1CC(=O)N1CCc2ccccc21	-6.1	-0.4	0.2	34.1*	-1.2
CCOC(=O)N1CCN(Cc2cccs2)CC1	11.2	38.2*	-6.5	1.0	?
COc1ccc(NC(=O)/C=C/c2cc(Br)ccc2OC)cc1	-43.2	-0.8	49.5*	-20.8	-2.1
Cc1cccc(N2CCN(C(=O)c3nn(C)c4c3CSc3ccccc3-4)CC2C)c1 (stereo unspecified)	·	-0.3	·	1.3	·
SMILES	D2 PAM-1	D2 ag-1	D2 antagonist	D2 PAM-2	D2 ag-2
COc1cc(O)cc2cc3c(c(O)c12)C(=O)CC(C)(O)O3 (stereo unspecified)	19.7	0.2	36.9*	5.8	3.7
COc1ccc(NC(=O)C(C)n2nc(-c3ccc(C)c(C)c3)ccc2=O)cc1OC (stereo unspecified)	·	-0.3	·	-4.2	·
COc1ccc(NC(=O)CSc2nnc(C3CC3)n2C)cc1	-13.0	2.2	5.1	-0.7	-0.8
COc1ccc(-n2c(=O)c3c(c4cc(OC)ccc4n3C)n(CCC(C)C)c2=O)cc1	·	0.3	·	4.9	·
Cc1ccc(NC(=O)c2nc[nH]c2C(=O)N2CCc3ccccc3C2)cc1	-21.5	-0.3	63.4*	-24.5	-3.1
NC(=O)c1ccccc1N/C=C/C(=O)c1cccs1	-4.3	0.0	-11.7	30.8*	-6.6
COc1ccc(C2C(=O)N(C3CCCCCC3)CC(=O)N2CCc2ccc(OC)c(OC)c2)cc1 (stereo unspecified)	·	-1.0	·	-9.9	·
O=C(CCN1C(=O)CSc2ccccc21)Nc1ccc(C(F)(F)F)cc1	-6.0	1.1	88.1*	-14.3	3.2
CC(C)c1ccc(NC(=O)[C@H](NC(=O)[C@@H]2Cc3ccccc3CN2)c2ccccc2)cc1	-19.0	-0.5	32.7*	-11.0	-2.6
Cc1ccccc1CC(=O)N1CCCc2ccccc21	-1.4	-0.1	-1.3	2.5	-3.6
CCCc1nnc(NC(=O)c2nc(S(=O)(=O)Cc3cccc(C)c3)ncc2Cl)s1	-25.5	-1.2	-13.3	30.1*	-7.6
COc1ccc(-c2[nH]ncc2CN2CCC(C(=O)c3ccc(F)cc3)CC2)cc1	-25.8	-0.4	82.9*	-23.4	-4.1
O=C(CN1C(=O)NC2(CCCCCC2)C1=O)Nc1ccc(Cl)c([N+](=O)[O-])c1	-20.7	·	·	·	-2.5
COCCCn1c(=N)c(C(=O)NCC2CCCO2)cc2c(=O)n3cc(C)ccc3nc21 (stereo unspecified)	·	1.8	·	5.6	·
c1ccc(-c2ccccc2OCCCN2CCCCCC2)cc1	-11.8	-1.6	56.2*	-22.5	1.2
CC1CN(C(=O)CCC(=O)NCc2ccc(F)cc2)c2ccccc2S1 (stereo unspecified)	-0.7	0.5	-10.1	-2.6	-2.2
Cc1ccc(CNC(=O)c2sc3nc4n(c(=O)c3c2C)CCCC4)cc1	·	7.8	·	7.0	·
CCOC(=O)N1CCC(NC(=O)c2ccc3c(c2)N(Cc2cc(C)ccc2C)C(=O)c2ccccc2S3=O)CC1 (stereo unspecified)	·	-0.4	·	-3.6	·
COc1ccc(NC(=O)CCCNC(=O)c2ccc(Cl)cc2)c(OC)c1	0.7	-0.4	30.3*	-3.1	-0.4
O=S1(=O)CCC(NS(=O)(=O)c2cccc3cccnc23)C1 (stereo unspecified)	12.1	-1.4	-7.6	34.2*	-1.1
O=C(Nc1ccc2c(c1)OCO2)NC1CCN(Cc2ccccc2)CC1	-15.9	0.0	46.4*	-32.7	-4.8
CCOc1ccc(N2C(=O)/C(=C/c3cc(OC)c(OC)c(OC)c3)N(CC(=O)OC)C2=S)cc1	-1.3	1.6	-6.8	46.5*	-3.9
CCOc1ccc(NC(=O)CN(C)Cc2cc(=O)n3c(-c4ccccc4)csc3n2)cc1OCC	-4.1	1.4	40.6*	4.0	-3.3
O=C1C2CCCCN2C(=O)N1CCCCN1CCN(c2ccccc2Oc2ccccc2)CC1 (stereo unspecified)	-5.4	-0.4	84.1*	-14.9	-6.8
COc1cc(NC(=O)c2ccc(NC(=O)N3CCSc4ncccc43)cc2)cc(OC)c1	·	-1.0	·	3.5	·
O=S(=O)(NCC(c1cccs1)S(=O)(=O)c1ccccc1)c1ccccc1 (stereo unspecified)	·	2.1	·	-4.1	·
CCOc1ccc(CC(=O)OCN2C(=O)c3ccccc3C2=O)cc1	-12.4	-1.3	1.9	30.3*	0.3
Cc1nc(NC(=O)CN2CCCCC2)sc1C(=O)N(C)C	-0.6	-0.2	7.0	3.0	-0.9
CC(C)Oc1cccc(C(=O)Nc2ccccc2N2CCOCC2)c1	-1.9	-0.4	33.4*	-1.8	2.1
COc1ccc(S(=O)(=O)N(C)C)cc1NC(=O)Cc1cccs1	-18.2	-1.7	34.3*	-7.6	-2.5

Assay outcomes (PubChem BioAssay)
